SMILES strings stand for the structures. Active and inactive are the calls of the source. Rule for the calls: active = hit-call score of the fitted dose curve at least 0.9, where 1 is the maximum; inactive = score below 0.9.

The nature of this test: CCTE_Harrill_HTTr_Apoptosis_MCF7: CCTE's 6-hour Apoptosis Assessment for the High-Throughput Transcriptomics (HTTr) Platform, in MCF-7 cells cultured in DMEM + 10% fetal bovine serum, Harrill Lab (AID 2284011). From the text:
This is a cell-based assay that evaluates apoptosis using high content imaging to evaluate activation of caspase-3/7 using the CellEvent Caspase 3/7 Green detection reagent in 384-well format.One of seven assay components measured from the CCTE_Harrill_HTTr_Apoptosis assay. This was part of a full screening experiment. This is a cell-based assay that evaluates apoptosis in MCF-7 cells cultured in DMEM + 10% fetal bovine serum. High content imaging is used to evaluate activation of caspase-3/7 using the CellEvent Caspase 3/7 Green detection reagent. Measurements are taken at 6 hours after chemical dosing in 384-well format.The assay component endpoint CCTE_Harrill_HTTr_Apoptosis_MCF7 was analyzed with bidirectional fitting relation to DMSO as the negative control and baseline of activity. Using a type of viability reporter, gain-of-signal activity can be used to evaluate activation of caspase-3/7 using the CellEvent Caspase 3/7 Green detection reagent to understand changes in apoptosis. To generalize the intended target to other relatable targets, this assay endpoint is annotated to cell cycle, where the subfamily is apoptosis.
Chemicals were tested in MCF7 cells in an eight point dilution series with a six hour exposure duration.
On to `CCCCCCCC(=O)OCC(COC(=O)CCCCCCC)OC(=O)CCCCCCC`, for which the outcome was inactive.

Take `N#Cc1ccc(C2CCCc3cncn32)cc1` (stereo not given): the result was inactive.

Consider `Oc1ccc(-c2ccccc2)c(Cl)c1`, for which the result was inactive.

As for `c1ccc2cnccc2c1`, the result was inactive.

As to `CCCCOCC(C)O` (stereo not given), the result was inactive.

In the case of `CCCc1ccc(O)c(OC)c1`, the result was inactive.

With `CC(C)[N+](C)(CCOC(=O)C1c2ccccc2Oc2ccccc21)C(C)C`, the result was inactive.

For `CCCCCCCCCCCCCC(=O)OC(C)C`, the result was inactive.

Turning to `COC(=O)C=Cc1ccccc1`, the result was inactive.

As for `C=C1C[C@H]2[C@@H]3C=C(C)C4=CC(=O)CC[C@]4(C)[C@H]3CC[C@]2(C)[C@@]1(OC(C)=O)C(C)=O`, the outcome was inactive.

For `NNS(=O)(=O)c1ccc(Oc2ccc(S(=O)(=O)NN)cc2)cc1`, the outcome was inactive.

As for `C1CNCCN1`, the result was inactive.

Regarding `CN(C)c1ccc2nc3ccc(=[N+](C)C)cc-3sc2c1`, the outcome was inactive.

In the case of `CC(=O)OCCc1ccccc1`, the outcome was inactive.

In the case of `C=C(C)[C@@H]1CC=C(C)CC1`, the outcome was inactive.

For the compound `O=C(O)/C=C/c1ccccc1`, the outcome was inactive.

For `CCC(C)C(=O)OC` (stereo not given), the result was inactive.

For `Cc1noc(NS(=O)(=O)c2ccc(N)cc2)c1C`, the result was inactive.

Turning to `C=Cc1ccc(OC(C)=O)cc1`, the outcome was inactive.

On to `COc1ccc(-c2coc3cc(O)cc(O)c3c2=O)cc1`, for which the result was inactive.

For `CC(=O)OCc1ccccc1`, the outcome was inactive.

Regarding `CC1=CCC(C(C)C)C=C1` (stereo not given), the outcome was inactive.

In the case of `Cc1ccc([N+](=O)[O-])cc1N`, the outcome was inactive.

`Oc1ccc(/C=C/c2cc(O)cc(O)c2)cc1`: the outcome was inactive.

`O=C(O)CCCC(=O)O`: the outcome was inactive.

Turning to `CCCCOCCOC(=O)COc1ccc(Cl)cc1Cl`, the outcome was inactive.

As for `O=C(O)c1ccc2c(c1)C(=O)OC2=O`, the outcome was inactive.

As to `CC(C)(CO)C(O)C(=O)NCCCO` (stereo not given), the result was inactive.

For the compound `CCCCC1C(=O)N(c2ccccc2)N(c2ccccc2)C1=O`, the outcome was inactive.

Take `C=CCCCCCCCCC=O`: the result was inactive.

As to `Cn1ccnc1`, the outcome was inactive.

As for `CC(C)OC(=O)c1ccccc1`, the result was inactive.

As for `CCOC(=O)/C=C\C(=O)OCC`, the outcome was inactive.

On to `Cc1c[nH]c(=O)[nH]c1=O`, for which the result was inactive.

In the case of `CC(=O)CC(=O)Nc1ccccc1C`, the outcome was inactive.

`Oc1c(Cl)cc(Cl)c(Cl)c1Cl`: the outcome was inactive.

As to `CC(=O)OCC=C(C)C`, the result was inactive.

`O=C(Oc1ccccc1)c1ccccc1O`: the result was inactive.

On to `O=C(O)CCC(=O)O`, for which the outcome was inactive.

On to `C=C(C)C1CC=C(C)CC1` (stereo not given), for which the result was inactive.

The values above are taken from PubChem BioAssay (EPA / NIEHS).
